Experimental data reported in PubChem BioAssay AID1085 (Emory University Molecular Libraries Screening Center, 2008).
The campaign covered roughly 220,000 compounds. About 930 (0.42%) were called active. Rule as the data show it: active = inhibition above about 50%; inactive = the rest. The list comes from a sample in which actives are over-represented; it also holds similar structures and randomly drawn compounds.

What follows are molecules tested against Glycoprotein 42 (Epstein-Barr virus (strain AG876)) (UniProt Q1HVG2) (assay: Epstein-Barr virus gp42 inhibitors, primary screen, biochemical, uHTS, fluorescence polarization (AID 1085)). Conditions: Fluorescence polarization binding assay, mP read-out; stronger effect = higher value; tested at 21.74 µM.
Glycoprotein 42 (Epstein-Barr virus (strain AG876)), sequence (Q1HVG2 whole entry, looked up): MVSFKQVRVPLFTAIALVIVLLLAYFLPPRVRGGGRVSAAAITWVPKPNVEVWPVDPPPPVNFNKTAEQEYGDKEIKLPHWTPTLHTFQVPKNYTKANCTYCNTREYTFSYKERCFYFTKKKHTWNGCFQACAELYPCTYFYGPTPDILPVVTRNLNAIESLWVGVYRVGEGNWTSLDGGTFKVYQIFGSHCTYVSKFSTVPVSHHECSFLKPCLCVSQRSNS

SMILES	inhibition
O=c1[nH]c(=O)n(CCc2ccccc2)c(O)c1/C=N/N1CCOCC1	-16.8% (inactive)
O=C1NC(=O)N(c2ccc(F)cc2)C(=O)/C1=C/c1ccc2c(c1)CCCN2Cc1ccccc1	187% (active)
Cc1cccc(N2C(=O)NC(=O)/C(=C\c3cnn(-c4ccccc4)c3)C2=O)c1	-3.6% (inactive)
CN(C)CC1Oc2ccccc2OC1(O)c1ccccc1 (stereo not given)	-12% (inactive)
O=C1NC(=O)N(c2ccccc2)C(=O)/C1=C/c1ccc([N+](=O)[O-])s1	-9.65% (inactive)
